The text below walks through data of ChEMBL document CHEMBL1961873, “Compounds: GSK PKIS; Assays: Nanosyn kinase panel” (2012).

Test [1] deals with Tyrosine-protein kinase Fer (Homo sapiens) (UniProt P16591). The settings on record: at 1 µM.
Test [2] concerns the target Tyrosine-protein kinase Fes/Fps (Homo sapiens) (UniProt P07332). The settings on record: at 0.1 µM.
Test [3] shares this target. Particulars: at 1 µM.
The target of test [4] is Fibroblast growth factor receptor 1 (Homo sapiens) (UniProt P11362). Particulars: at 0.1 µM.
Test [5] has the same target. The settings on record: at 1 µM.
Test [6] addresses Fibroblast growth factor receptor 2 (Homo sapiens) (UniProt P21802). The settings on record: at 0.1 µM.
The target is the same in test [7]. The settings on record: at 1 µM.
The target of test [8] is Fibroblast growth factor receptor 3 (Homo sapiens) (UniProt P22607). The settings on record: at 0.1 µM.
Test [9] shares this target. The settings on record: at 1 µM.
Test [10] deals with Fibroblast growth factor receptor 4 (Homo sapiens) (UniProt P22455). The settings on record: at 0.1 µM.
Test [11] shares this target. Particulars: at 1 µM.
The target of test [12] is Tyrosine-protein kinase Fgr (Homo sapiens) (UniProt P09769). The settings on record: at 0.1 µM.
Test [13] has the same target. Particulars: at 1 µM.
In test [14] the target is Vascular endothelial growth factor receptor 1 (Homo sapiens) (UniProt P17948). Particulars: at 0.1 µM.
Test [15] has the same target. Particulars: at 1 µM.
In test [16] the target is Receptor-type tyrosine-protein kinase FLT3 (Homo sapiens) (UniProt P36888). Particulars: at 0.1 µM.
Test [17] has the same target. The settings on record: at 1 µM.
Test [18] concerns T1, Receptor-type tyrosine-protein kinase FLT3 (Homo sapiens), P36888 [D835Y].
T1 sequence (whole entry): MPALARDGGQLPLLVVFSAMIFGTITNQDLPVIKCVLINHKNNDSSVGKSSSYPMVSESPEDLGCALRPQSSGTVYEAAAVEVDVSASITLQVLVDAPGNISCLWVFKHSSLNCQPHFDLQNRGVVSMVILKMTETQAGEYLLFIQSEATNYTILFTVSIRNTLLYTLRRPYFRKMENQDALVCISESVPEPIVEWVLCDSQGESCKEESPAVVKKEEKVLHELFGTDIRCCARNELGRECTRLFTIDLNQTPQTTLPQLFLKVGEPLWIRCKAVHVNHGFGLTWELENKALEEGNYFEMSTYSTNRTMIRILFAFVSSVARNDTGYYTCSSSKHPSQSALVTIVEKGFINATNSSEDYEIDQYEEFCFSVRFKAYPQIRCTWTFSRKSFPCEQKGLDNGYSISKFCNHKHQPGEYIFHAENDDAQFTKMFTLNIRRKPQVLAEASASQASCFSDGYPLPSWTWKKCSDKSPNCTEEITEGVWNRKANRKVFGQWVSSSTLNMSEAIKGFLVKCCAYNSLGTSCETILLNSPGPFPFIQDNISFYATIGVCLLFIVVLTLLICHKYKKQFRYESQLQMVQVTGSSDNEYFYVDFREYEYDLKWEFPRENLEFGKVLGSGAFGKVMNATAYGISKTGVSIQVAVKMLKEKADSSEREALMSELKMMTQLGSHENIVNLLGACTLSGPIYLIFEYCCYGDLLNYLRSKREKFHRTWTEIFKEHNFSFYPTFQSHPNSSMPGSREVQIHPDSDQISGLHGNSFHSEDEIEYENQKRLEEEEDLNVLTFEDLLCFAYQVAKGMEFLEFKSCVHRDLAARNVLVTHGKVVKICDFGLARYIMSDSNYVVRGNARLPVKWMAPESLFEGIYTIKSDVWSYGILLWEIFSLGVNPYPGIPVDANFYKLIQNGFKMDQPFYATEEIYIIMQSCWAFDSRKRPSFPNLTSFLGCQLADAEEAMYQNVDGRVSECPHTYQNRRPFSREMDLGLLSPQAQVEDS
Particulars: at 0.1 µM.

The target in test [19] is Non-receptor tyrosine-protein kinase TYK2 (Homo sapiens) (UniProt P29597). The settings on record: at 1 µM.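 Also: values are mean percent inhibition of TYK2 kinase.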
For test [20], the target named is T2, Tyrosine-protein kinase receptor TYRO3 (Homo sapiens) (UniProt Q06418).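 Also: reported percentages are averaged inhibition values of TYRO3 kinase activity.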
T2 sequence (whole entry): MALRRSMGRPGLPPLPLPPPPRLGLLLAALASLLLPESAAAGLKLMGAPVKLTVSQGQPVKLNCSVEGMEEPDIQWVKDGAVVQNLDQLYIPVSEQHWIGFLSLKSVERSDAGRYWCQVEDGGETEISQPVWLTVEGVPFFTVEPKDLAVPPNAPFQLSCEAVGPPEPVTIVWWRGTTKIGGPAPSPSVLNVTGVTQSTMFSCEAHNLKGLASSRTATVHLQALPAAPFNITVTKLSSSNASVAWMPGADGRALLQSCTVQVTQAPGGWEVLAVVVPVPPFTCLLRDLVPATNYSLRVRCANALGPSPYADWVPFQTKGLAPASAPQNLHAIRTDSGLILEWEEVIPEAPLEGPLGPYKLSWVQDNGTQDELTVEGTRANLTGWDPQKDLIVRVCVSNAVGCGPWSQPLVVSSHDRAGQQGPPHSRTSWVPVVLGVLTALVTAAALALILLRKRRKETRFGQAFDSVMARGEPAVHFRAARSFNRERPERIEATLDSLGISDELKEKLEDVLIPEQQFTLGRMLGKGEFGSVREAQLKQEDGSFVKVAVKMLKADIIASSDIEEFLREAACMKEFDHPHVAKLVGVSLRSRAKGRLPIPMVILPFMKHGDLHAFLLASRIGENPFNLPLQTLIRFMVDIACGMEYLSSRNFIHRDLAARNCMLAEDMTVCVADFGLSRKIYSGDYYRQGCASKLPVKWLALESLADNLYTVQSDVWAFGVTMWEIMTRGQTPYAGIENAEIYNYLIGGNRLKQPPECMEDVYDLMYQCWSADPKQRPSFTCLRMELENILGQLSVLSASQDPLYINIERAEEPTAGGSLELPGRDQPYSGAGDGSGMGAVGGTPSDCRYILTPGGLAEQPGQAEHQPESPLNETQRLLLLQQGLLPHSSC
The settings on record: at 0.1 µM.

Molecules are shown by their SMILES.

Vascular endothelial growth factor receptor 1 (Homo sapiens), sequence (P17948 whole entry): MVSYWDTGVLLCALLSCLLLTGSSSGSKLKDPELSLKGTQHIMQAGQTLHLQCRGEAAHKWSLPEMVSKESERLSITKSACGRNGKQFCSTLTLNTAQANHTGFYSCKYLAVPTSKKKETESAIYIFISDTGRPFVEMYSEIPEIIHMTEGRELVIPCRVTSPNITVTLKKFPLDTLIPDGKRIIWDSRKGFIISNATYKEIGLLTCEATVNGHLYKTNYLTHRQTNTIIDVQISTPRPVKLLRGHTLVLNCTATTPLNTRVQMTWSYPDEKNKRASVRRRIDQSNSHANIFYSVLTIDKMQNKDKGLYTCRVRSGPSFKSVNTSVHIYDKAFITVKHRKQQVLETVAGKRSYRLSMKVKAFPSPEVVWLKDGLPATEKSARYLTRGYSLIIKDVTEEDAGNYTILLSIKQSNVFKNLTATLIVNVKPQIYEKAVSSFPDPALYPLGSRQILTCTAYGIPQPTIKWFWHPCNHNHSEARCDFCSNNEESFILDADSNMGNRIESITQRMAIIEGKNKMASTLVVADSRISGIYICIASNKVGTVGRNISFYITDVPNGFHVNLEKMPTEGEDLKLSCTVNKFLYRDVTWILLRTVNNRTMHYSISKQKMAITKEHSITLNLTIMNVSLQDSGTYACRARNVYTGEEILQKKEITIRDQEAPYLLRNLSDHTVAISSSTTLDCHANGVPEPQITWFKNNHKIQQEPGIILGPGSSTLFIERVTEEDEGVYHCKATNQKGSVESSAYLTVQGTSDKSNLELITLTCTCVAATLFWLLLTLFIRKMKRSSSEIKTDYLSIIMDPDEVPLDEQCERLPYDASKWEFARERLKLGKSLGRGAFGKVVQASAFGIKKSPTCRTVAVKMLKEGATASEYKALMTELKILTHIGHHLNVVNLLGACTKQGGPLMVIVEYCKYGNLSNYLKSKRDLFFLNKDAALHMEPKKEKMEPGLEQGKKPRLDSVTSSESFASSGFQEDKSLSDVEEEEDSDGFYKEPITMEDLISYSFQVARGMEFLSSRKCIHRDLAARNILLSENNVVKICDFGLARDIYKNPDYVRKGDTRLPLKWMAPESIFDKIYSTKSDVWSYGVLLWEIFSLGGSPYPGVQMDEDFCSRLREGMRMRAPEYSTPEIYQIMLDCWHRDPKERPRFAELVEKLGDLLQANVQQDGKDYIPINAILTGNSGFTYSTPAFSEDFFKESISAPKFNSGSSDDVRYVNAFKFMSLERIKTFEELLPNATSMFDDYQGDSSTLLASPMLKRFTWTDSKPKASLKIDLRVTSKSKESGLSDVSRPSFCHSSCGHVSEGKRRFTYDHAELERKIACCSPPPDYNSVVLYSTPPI
Fibroblast growth factor receptor 1 (Homo sapiens), sequence (P11362 22-822 limits assumed): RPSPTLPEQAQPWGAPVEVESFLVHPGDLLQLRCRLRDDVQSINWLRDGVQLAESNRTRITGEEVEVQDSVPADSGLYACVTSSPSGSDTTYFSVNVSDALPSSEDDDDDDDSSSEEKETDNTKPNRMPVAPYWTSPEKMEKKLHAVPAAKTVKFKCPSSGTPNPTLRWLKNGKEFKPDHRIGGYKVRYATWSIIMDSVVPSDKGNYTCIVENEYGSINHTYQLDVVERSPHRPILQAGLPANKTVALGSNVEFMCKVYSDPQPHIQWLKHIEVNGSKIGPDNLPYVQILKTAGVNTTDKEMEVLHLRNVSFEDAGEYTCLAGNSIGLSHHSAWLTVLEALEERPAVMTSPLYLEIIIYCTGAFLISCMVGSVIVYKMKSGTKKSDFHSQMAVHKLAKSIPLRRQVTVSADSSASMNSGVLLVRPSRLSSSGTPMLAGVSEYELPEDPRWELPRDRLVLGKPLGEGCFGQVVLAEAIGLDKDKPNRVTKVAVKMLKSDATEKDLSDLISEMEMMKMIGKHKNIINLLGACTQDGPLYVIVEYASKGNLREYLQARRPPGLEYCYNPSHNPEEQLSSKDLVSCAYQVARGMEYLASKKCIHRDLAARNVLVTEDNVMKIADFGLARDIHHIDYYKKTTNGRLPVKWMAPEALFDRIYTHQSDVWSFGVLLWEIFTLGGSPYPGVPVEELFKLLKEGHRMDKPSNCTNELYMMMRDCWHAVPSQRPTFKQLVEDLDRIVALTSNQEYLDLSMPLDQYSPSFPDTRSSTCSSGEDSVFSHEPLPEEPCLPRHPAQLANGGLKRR
Tyrosine-protein kinase Fgr (Homo sapiens), sequence (P09769 2-529 limits assumed): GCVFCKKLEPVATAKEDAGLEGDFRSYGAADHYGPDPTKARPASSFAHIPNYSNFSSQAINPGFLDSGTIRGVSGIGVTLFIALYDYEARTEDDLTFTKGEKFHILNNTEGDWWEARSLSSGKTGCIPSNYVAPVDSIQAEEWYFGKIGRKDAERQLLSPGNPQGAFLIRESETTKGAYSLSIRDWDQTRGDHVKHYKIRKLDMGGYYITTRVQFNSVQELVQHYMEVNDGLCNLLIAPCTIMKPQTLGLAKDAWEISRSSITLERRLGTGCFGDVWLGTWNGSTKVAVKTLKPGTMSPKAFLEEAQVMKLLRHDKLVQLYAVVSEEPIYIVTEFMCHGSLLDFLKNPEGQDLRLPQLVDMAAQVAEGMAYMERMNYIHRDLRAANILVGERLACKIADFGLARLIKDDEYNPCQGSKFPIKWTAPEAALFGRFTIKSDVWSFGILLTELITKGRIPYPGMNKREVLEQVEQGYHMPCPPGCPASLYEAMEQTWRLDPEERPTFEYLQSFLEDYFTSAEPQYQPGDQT
Tyrosine-protein kinase Fes/Fps (Homo sapiens), sequence (P07332 whole entry): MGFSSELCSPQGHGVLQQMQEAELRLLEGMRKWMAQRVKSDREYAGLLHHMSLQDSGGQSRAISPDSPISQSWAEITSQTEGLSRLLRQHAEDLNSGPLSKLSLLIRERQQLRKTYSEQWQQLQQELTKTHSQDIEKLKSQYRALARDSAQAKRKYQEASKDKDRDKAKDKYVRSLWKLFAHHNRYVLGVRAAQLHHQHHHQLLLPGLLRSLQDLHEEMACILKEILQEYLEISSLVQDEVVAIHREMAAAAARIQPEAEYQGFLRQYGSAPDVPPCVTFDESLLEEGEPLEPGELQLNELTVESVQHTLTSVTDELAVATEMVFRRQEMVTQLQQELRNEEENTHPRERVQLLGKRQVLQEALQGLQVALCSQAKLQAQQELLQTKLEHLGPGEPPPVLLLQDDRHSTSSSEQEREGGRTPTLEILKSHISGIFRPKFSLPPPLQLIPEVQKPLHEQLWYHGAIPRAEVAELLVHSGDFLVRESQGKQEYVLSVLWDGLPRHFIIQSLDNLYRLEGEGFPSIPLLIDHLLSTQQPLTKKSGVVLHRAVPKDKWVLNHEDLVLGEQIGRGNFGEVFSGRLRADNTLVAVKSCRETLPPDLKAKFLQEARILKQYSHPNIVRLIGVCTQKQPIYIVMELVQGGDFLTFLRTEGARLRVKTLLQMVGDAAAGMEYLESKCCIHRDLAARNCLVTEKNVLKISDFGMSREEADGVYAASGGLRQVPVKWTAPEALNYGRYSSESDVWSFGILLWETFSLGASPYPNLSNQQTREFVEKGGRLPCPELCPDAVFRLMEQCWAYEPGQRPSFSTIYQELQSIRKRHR
Tyrosine-protein kinase Fer (Homo sapiens), sequence (P16591 whole entry, looked up): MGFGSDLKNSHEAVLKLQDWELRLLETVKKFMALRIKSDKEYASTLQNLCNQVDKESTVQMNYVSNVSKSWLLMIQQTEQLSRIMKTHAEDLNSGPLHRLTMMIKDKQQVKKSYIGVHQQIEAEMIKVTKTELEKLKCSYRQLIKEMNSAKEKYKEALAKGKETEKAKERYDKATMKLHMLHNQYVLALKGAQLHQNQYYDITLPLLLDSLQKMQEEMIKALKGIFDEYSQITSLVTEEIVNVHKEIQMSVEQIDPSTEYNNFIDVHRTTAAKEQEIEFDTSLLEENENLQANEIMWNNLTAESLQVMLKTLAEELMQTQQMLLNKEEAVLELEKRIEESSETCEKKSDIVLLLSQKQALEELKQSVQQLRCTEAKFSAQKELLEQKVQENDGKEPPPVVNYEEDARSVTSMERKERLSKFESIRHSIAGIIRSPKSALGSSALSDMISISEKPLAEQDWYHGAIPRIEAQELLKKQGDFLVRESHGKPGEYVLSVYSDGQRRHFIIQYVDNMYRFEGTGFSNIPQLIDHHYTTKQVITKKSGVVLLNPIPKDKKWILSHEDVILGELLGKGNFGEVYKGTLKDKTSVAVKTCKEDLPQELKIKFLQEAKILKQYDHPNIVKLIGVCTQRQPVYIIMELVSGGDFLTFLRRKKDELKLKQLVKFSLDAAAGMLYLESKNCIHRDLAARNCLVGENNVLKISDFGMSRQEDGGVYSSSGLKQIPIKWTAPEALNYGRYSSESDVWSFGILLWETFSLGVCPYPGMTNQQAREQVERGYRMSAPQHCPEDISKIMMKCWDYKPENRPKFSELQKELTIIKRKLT
Fibroblast growth factor receptor 4 (Homo sapiens), sequence (P22455 22-802 limits assumed): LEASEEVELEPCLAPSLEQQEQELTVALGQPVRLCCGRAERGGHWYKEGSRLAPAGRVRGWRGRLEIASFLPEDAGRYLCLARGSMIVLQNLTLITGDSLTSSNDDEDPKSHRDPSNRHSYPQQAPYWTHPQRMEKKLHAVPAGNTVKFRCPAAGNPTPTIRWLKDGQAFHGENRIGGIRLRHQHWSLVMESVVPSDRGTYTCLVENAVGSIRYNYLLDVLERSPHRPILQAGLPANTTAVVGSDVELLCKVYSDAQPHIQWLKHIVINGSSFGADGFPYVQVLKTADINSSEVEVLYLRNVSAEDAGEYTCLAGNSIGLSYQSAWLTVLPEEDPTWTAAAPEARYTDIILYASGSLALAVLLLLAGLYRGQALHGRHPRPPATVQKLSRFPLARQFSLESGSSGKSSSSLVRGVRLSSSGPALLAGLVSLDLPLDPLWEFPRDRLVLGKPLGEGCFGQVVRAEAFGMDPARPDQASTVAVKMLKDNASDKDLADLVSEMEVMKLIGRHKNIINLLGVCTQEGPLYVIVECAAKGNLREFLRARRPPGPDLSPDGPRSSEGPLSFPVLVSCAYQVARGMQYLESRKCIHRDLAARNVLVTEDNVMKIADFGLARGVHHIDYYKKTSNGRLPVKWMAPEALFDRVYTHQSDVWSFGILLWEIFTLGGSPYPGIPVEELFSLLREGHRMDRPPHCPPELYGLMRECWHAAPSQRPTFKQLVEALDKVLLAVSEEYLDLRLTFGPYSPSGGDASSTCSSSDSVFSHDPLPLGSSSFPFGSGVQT

As a reminder, the inhibition is the change of the read-out against control, counted positive when it falls. `CC(C)c1ccc(Nc2nccc(-c3cnn4ncccc34)n2)cc1`: the inhibition in test [1] turned out to be 16%; in test [2], 5.26%; in [3], 25.5%; in test [4] it was 4.84%; in test [5], 4.17%; in [6] it was 0.37%. Besides, the inhibition in [7] is 7.86%; in test [8] it was 7.5%; in [9], 6.25%; in [10], 2.11%; in [11] it was 3.28%; in test [12] it was 3.66%. Also, the inhibition amounted to 7.87% in test [13]; 3.33% in test [14]; 10.9% in test [15]; 16.1% in test [16]; 61.1% in test [17]; 1.27% in test [18]. Further, the inhibition in test [19] is -0.13%; in test [20], 2.38%.
For the molecule `COc1ccc2ncnc(Nc3ccc(OCc4ccccc4)cc3)c2c1`, the inhibition in test [1] was 4.76%; in test [2] it was 0.67%; in test [3], 1.33%; in [4] it was 1.89%; in test [5], -1.53%; in test [6], 1.22%. The inhibition in [7] came to 2.56%; in [8] it was 1.63%; in test [9] it was 2.3%; in test [10], 1.47%; in test [11], 2.59%; in [12], 3.7%. Besides, the inhibition came out at 15.4% in test [13]; 0.14% in test [14]; 1.06% in [15]; 0.29% in test [16]; 2.85% in test [17]; 1.85% in [18]. The inhibition in test [19] is -1%; in [20], 1.22%.
As to `Cc1cc(Cl)cc2c1NC(=O)C2=NNc1ccc(S(N)(=O)=O)cc1`, the inhibition in test [1] is 5.08%; in [2], 0.93%; in [3], 0.42%; in test [4] it was 3.14%; in test [5], 2.77%; in [6], 1.45%. The inhibition is 3.49% in test [7]; 1.47% in test [8]; 0.97% in test [9]; -0.13% in [10]; 2.64% in test [11]; 4.99% in test [12]. Also, the inhibition is 2.96% in [13]; 0.01% in test [14]; -0.12% in [15]; 2.63% in [16]; 1.85% in test [17]; -2.63% in test [18]. The figures for the inhibition in test [19] and in test [20] were 0.66% and 1.11%, respectively.
For `NC(=O)c1sc(-n2cnc3ccccc32)cc1OCc1ccccc1Br`, the inhibition was found to be 3.22% in test [1]; 2.73% in test [2]; 4.01% in [3]; 6.09% in test [4]; 6.22% in test [5]; 5.8% in test [6]. Further, the inhibition is 4.79% in [7]; 5.69% in test [8]; 4.87% in [9]; 1.18% in test [10]; 0.92% in test [11]; 1.44% in test [12]. The inhibition in test [13] is 6.14%; in test [14] it was -0.01%; in [15], 4.57%; in test [16] it was 2.74%; in test [17], 1%; in test [18] it was -6.76%. Further, the inhibition in test [19] was -4.77%; in test [20], 1.17%.
For `C[C@@H](Oc1cc(-n2cnc3ccc(OCC4CCN(C)CC4)cc32)sc1C(N)=O)c1ccccc1C(F)(F)F`, the inhibition in [1] was 4.43%; in test [2], -1.88%; in [3], -1.98%; in test [4], -9.02%; in [5], 13%; in test [6], -3.05%. The inhibition in test [7] was 7.56%; in test [8], -0.95%; in test [9] it was 0.66%; in test [10], 0.86%; in test [11] it was -0.61%; in test [12] it was 2.16%. Moreover, the inhibition is 13.4% in test [13]; -0.83% in [14]; -0.16% in test [15]; 1.99% in [16]; 11% in test [17]; 3.19% in [18]. Also, the values for the inhibition in [19] and in test [20] were 3.05% and -0.92%, respectively.
Take `[O-][S+]1CCN(Cc2ccc(-c3ccc4ncnc(Nc5ccc(OCc6ccccc6)c(Cl)c5)c4c3)o2)CC1`: the inhibition in test [1] is 4.1%; in test [2], 1.31%; in test [3], 1.62%; in test [4], -2.69%; in test [5] it was 1.21%; in test [6], 0.85%. Further, the inhibition was 3.74% in test [7]; -0.22% in [8]; 3.23% in [9]; -0.05% in [10]; -0.87% in test [11]; -0.44% in test [12]. For the same molecule, the inhibition in [13] is 8.63%; in test [14], -0.09%; in [15] it was 1.05%; in test [16], 5.36%; in test [17] it was 2.27%; in test [18], 0.74%. Besides, the inhibition in test [19] was -0.57%; in test [20], 0.39%.
In the case of `COc1cc2ncnc(Nc3ccc4c(cnn4Cc4ccccc4)c3)c2cc1OC`, the inhibition was 7.92% in test [1]; 2.06% in test [2]; 2% in [3]; -0.45% in test [4]; 3.82% in [5]; 3.33% in test [6]. In addition, the inhibition in [7] is 7.69%; in test [8], 3.3%; in test [9] it was 3.13%; in test [10], -0.15%; in [11] it was -0.35%; in [12], 18.4%. Moreover, the inhibition is 44.2% in test [13]; 0.61% in test [14]; 3.06% in [15]; 4.33% in test [16]; 5.83% in test [17]; -2.99% in [18]. Besides, the figures for the inhibition in test [19] and in test [20] were -3.38% and 1.85%, respectively.
